# Sampled rows, rich in hits. Any-hit rate of the full collection: about 0.49%.
# Vif-A3F inh: Vif-A3F binding inhibition; HeLa A3F-eYFP + Vif (tagged APOBEC3F with the HIV-1 protein that degrades it), YFP fluorescence increase; Potency, µM (doses to about 46.1 µM), for inactives: top-dose activity, negative = active; hit rate 0.2% among 390,000; also: potency is read from the fitted curve at half-maximal effect; % of control where 0% means no effect; nearly all actives have a fitted effect of over 65% in size
#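 Fluorescence increase (Ex 488/Em 500-530) after overnight compound treatment at 37 deg C flags inhibition of Vif-driven A3F-eYFP loss in stable HeLa A3F-eYFP/Vif cells seeded overnight beforehand.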
# Epigenetic reg: epigenetic control regulation, reporter derepression | murine LDR cells, GFP reporter derepression, 30 h | Potency, µM (series often up to 53.9 µM), without a hit: at the highest dose GFP activation, hits mostly activators | hit rate 0.2% among 280,000; also: potency is read from the fitted curve at half-maximal effect; % of control where 0% means no effect; nearly all actives have a fitted effect of over 60% in size
#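 Derepression of a silenced CMV-GFP reporter in murine LDR cells is scored by enumerating GFP-positive cells with a laser-scanning microplate cytometer after 30 hours of treatment at 37 C.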
# Vif-A3G inh: Vif-A3G binding inhibition | hit rate 0.076% among 410,000 | Potency, µM (top dose mostly 46.1 µM), without a hit: at the highest dose activity, negative = active, hits mostly inhibitors | Q9HC16 | HeLa A3G-eYFP + Vif (tagged APOBEC3G with the HIV-1 protein that degrades it), YFP fluorescence, overnight | AID 602310; also: potency is read from the fitted curve at half-maximal effect; % is scaled to controls: 0 for no effect and ±100 for the full control effect; nearly all actives have a fitted effect of over 60% in size
# Target sequence (Q9HC16 whole entry, looked up): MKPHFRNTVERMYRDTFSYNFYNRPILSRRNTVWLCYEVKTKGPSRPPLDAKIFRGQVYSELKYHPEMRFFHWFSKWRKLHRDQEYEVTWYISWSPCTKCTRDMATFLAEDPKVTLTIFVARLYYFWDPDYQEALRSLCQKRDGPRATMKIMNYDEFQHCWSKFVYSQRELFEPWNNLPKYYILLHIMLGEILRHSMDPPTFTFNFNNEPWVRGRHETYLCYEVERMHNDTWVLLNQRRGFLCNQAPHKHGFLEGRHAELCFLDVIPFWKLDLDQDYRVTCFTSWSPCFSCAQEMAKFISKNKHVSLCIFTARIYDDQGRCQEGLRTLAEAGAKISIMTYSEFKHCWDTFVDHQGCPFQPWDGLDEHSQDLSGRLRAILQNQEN
#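 Read-out is eYFP fluorescence (Ex 488/Em 500-530) from Vif-expressing HeLa A3G-eYFP cells; more signal means A3G escaped Vif-mediated degradation. Cells plated overnight, compound pinned in, incubated overnight at 37 deg C.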
# LDHA block: LDHA (human) enzyme inhibition; purified LDHA, NADH/diaphorase-resazurin fluorescence; active compounds read low; activity change, % (values are at about 110 or 230 µM); hit rate 0.15% among 480,000; in the data active = activity change below about -30%; inconclusive = mostly about -25% to -30%;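 also: plate controls were DMSO wells for no effect and wells without enzyme for full effect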
#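 Remaining NADH was detected by diaphorase (0.133 mg/mL) converting 37 µM resazurin to fluorescent resorufin, read at 0 and 20 minutes. The preceding 5-minute room-temperature reaction used 2 nM LDHA, 0.2 mM sodium pyruvate and 0.06 mM NADH at pH 7.4.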
# Apoferritin bind: binds horse apoferritin like a general anesthetic; P02791; apoferritin/1-aminoanthracene competitive binding, fluorescence; Potency, µM (top dose mostly 77.5 µM), without a hit: at the highest dose activity change, negative = displacement, most hits filed as inhibitors; hit rate 0.074% among 350,000; AID 485281; also: potency is read from the fitted curve at half-maximal effect; % is scaled to controls: 0 for no effect and ±100 for the full control effect; nearly all actives have a fitted effect of over 20% in size
# Target sequence (P02791 2-175 limits assumed): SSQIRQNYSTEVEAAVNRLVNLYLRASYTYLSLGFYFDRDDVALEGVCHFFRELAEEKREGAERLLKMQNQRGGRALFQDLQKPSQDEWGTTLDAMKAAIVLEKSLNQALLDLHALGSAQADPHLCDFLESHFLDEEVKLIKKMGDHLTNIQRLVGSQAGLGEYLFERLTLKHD
#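 Probe: 1-aminoanthracene (50% saturated, PBS). Protein: horse-spleen apoferritin, 10 uM. Incubation: 10 min, room temperature. Detection: 380 nm excitation, 535 nm emission. Analysis: normalized response, four-parameter Hill.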
# * marks the source's active call; other numbers are inactive results; ? = inconclusive; . = no result shown; ! = a repeat was not active. Unless noted, calls follow the shape of the dose curve; as a rule, active = well fitted curve in the direction sought with a large enough effect; inconclusive = small, poorly fitted or top-dose-only effect, or another doubt; inactive = no such curve, though single readings can be large; an effect the other way counts as inactive or inconclusive.
SMILES,Vif-A3F inh,Epigenetic reg,Vif-A3G inh,LDHA block,Apoferritin bind
O=C(Nc1ccccc1)Nc1cccc(Cl)c1Cl,-13.5%,0.1%,-4.0%,-0.8,-9.7%
CC(C)OCCCNC(=O)c1sc(=S)n(C)c1N,.,-0.8%,0.2%,1.3,-10.0%
O=C(NCCN1CCOCC1)c1ccc2c(c1)N(Cc1c(F)cccc1Cl)C(=O)c1ccccc1S2,-6.7%,-2.9%,-9.5%,-0.5,-17.8%
Cc1ccccc1CN1CCN(Cc2ccccc2C(F)(F)F)CC1,-16.4%,0.7%,-4.0%,-38.6*,63.1%
Cc1oc(-c2cccc(C(F)(F)F)c2)nc1CN1CCOCC1,8.0%,11.2µM*,3.6%,-1.2,-14.1%
COc1ccc(NC(=O)c2ccc(NC(=O)C(C)C)cc2)c([N+](=O)[O-])c1,10µM*,14.1µM*,-8.6%,-5.0,-10.7%
CSc1cccc(NC(=O)c2cc3c(COC(C)=O)cnc(C)c3oc2=O)c1,10µM*,2.7%,?,-5.1,-2.6%
Cc1ccc(C)c(-c2cc(C)ncc2C)c1,.,.,.,-30.5*,.
O=C1CC(C(F)(F)C(F)(F)C(F)(F)C(F)F)=Nc2ccccc2N1,-2.0%,-2.4%,-5.0%,-9.1,50.1µM*
Cc1ccc(C2C(C#N)=C(N)Oc3cc(N)ccc32)cc1 (configuration not stated),-13.2%,.,?,-7.3,-4.4%
COc1ccc2oc(=O)c(-c3nc4ccccc4o3)cc2c1,12.6µM*,0.0%,?,3.3,43.2%
CN1C/C(=C\c2ccc(N3CCOCC3)cc2)C(=O)/C(=C/c2ccc(N3CCOCC3)cc2)C1,25.1µM*,?,?,0.4,-4.2%
O=C(O)c1cc(Cl)nc2ccccc12,1.3%,-4.5%,3.5%,-1.1,-9.7%
COC(=O)c1cc(=O)n(Cc2cccs2)c(=Nc2ccccc2)s1,-0.2%,17.8µM*,-22.5%,-6.6,-3.7%
CN(C)S(=O)(=O)c1cccc(-n2sc3ccccc3c2=O)c1,-0.3%,-0.6%,-0.6%,-42.9*,-14.4%
CCOc1ccc2oc(=O)cc(CN3CCN(c4ccccc4)CC3)c2c1,9.2%,2.0%,5.7%,-30.2*!,-7.9%
Nc1ncnc2c1ncn2[C@@H]1O[C@H](CNCc2ccc(OCc3ccccc3)cc2)[C@@H](O)[C@H]1O,-12.8%,.,22.4µM*,-2.1,.
Nc1[nH]c(C(=O)c2ccccc2)c(-c2ccc([N+](=O)[O-])cc2)c1C(=O)NCCc1c[nH]c2ccccc12,.,.,.,7.4,.
COc1ccc(NC(=O)CN(C)CC(=O)Nc2ccccc2SC)cc1,-0.8%,0.0%,-1.8%,-34.5*,-13.9%
CCOC(OCC)P(=O)(C(C)C)C(C)C,8.4%,-1.2%,-0.9%,-1.0,4.6%
COc1cccc(CN2CCNC(=O)C2CC(=O)NC2CCCCC2)c1OC (configuration not stated),2.5%,.,-0.8%,1.7,-20.7%
NNC(=O)c1cc2cc3ccccc3nc2s1,?,-1.0%,-4.3%,-34.2*,-19.8%
CCCCN=C1NN=C(c2cc3ccccc3o2)CS1,-3.3%,0.0%,-2.4%,-2.4,-7.9%
COc1ccc(CNc2nc3ccccc3c3nc(-c4ccccc4)nn23)cc1,-6.7%,0.0%,-2.4%,-10.3,41.8%
Cc1cc(C)n(Cc2ccc(C(=O)N/N=C/c3ccc(-c4ccc([N+](=O)[O-])cc4)o3)o2)n1,-2.0%,.,-2.1%,-65.3*,-20.1%
SMILES,Vif-A3F inh,Epigenetic reg,Vif-A3G inh,LDHA block,Apoferritin bind
COc1ccc(/C=C(/C#N)c2nc(-c3ccc(-c4ccccc4)cc3)cs2)cc1OC,?,10µM*,-4.9%,-3.6,39.9%
O=C(CNC(=O)c1ccc2c(c1)OCCO2)N/N=C/c1cccc(Br)c1,0.1%,-0.3%,1.1%,-4.9,5.62µM*
CCCS(=O)(=O)N1CCN(CC2CC=CCC2)CC1 (configuration not stated),-5.9%,-2.0%,0.9%,-30.9*,-8.8%
COc1ccc(-c2nc(C#N)c(NCc3ccc4c(c3)OCO4)o2)cc1,.,.,.,1.1,.
CCc1ccc(NC(=O)CS(=O)CC(=O)Nc2ccc(-n3cnnn3)c(C)c2)cc1 (configuration not stated),-19.7%,.,-0.8%,-32.3*,?
O=C/C(=C\Nc1ccccn1)c1nc2ccccc2o1,28.2µM*,9.3%,?,-1.5,-1.1%
COCC(=O)N1CCN(c2oc(-c3ccc(C)cc3)nc2S(=O)(=O)c2ccc(F)cc2)CC1,.,.,.,-35.5*,.
CCN(c1ccc(N=Cc2c(O)n(Cc3ccc(OC)cc3)c(=O)c3ccccc23)cc1)C(C)C,-868.8%,2µM*,?,-3.8,-0.4%
Cc1cc(SCC(=O)Nc2ccc(F)c(F)c2F)nc2ccccc12,.,.,.,-34.2*,.
Cc1cc(C)c(S(=O)(=O)c2ccccc2)c(OC(=O)c2c(Cl)cc(Cl)cc2Cl)n1,1.7%,-1.1%,-11.9%,-3.1,-19.3%
CCN1C/C(=C/c2ccc(N3CCOCC3)cc2)C(=O)/C(=C/c2ccc(N3CCOCC3)cc2)C1,25.1µM*,?,10µM*,-2.0,-3.8%
O=C(N/N=C/c1ccccn1)c1cc(-c2ccc(Br)cc2)nc2ccccc12,-0.8%,?,-3.0%,-8.7,-16.8%
CCOc1ccc(-c2nc(C#N)c(NCc3ccc4c(c3)OCO4)o2)cc1,-7.1%,2.0%,0.0%,-31.2*!,-10.0%
COC(=O)c1sc2cc([N+](=O)[O-])cc(SCC(C)C)c2c1N,10µM*,?,10µM*,-8.2,7.6%
COc1ccc2nc(NS(=O)(=O)c3ccc(C)cc3)c(Nc3cc(Cl)ccc3OC)nc2c1,-896.1%,25.1µM*,-27.9%,7.4,0.6%
O=C(Cn1c(SCC(=O)Nc2ccc(F)cc2)nc2ccccc21)NCc1ccc(F)cc1,-4.3%,-3.7%,-6.8%,-11.2,28.3%
O=C(Nc1ccc(OC(F)F)cc1)c1nc(S(=O)(=O)Cc2ccccc2F)ncc1Cl,.,.,-7.9%,10.0,.
CC(O)CNCCCOc1ccc(C(C)(C)c2ccccc2)cc1 (configuration not stated),.,.,.,-1.7,.
COCCn1cnc2c1c(=O)n(CC(=O)Nc1ccc(C(N)=O)cc1)c(=O)n2Cc1ccccc1,.,.,.,6.8,.
Cc1cc(Br)cc(/C=N/NC(=O)c2ccc3c(c2)OCO3)c1O,2.0%,.,-11.0%,-10.5,-7.7%
Cn1c(SCC(=O)Nc2nc(C(C)(C)C)cs2)nnc1C1CC1,-0.7%,1.7%,0.9%,-4.6,-6.7%
CN1C(=O)CSc2ccc(NC(=O)NCCC3=CCCCC3)cc21,-0.7%,-4.4%,0.9%,0.6,22.4µM*
O=C(O)COc1ccccc1-c1nc(-c2ccccc2)c(-c2ccccc2)[nH]1,-0.4%,.,1.1%,-43.4*,0.7%
O=C(/C=C/c1ccccc1)C1C(=O)c2ccccc2C1=O,-5.5%,1.1%,1.7%,-3.2,-2.9%
CCc1ccccc1NC(=S)N(CCc1ccncc1)C(C)C,-7.3%,1.1%,1.5%,-0.3,0.2%
CC(CCO)Nc1nc2c(c(=O)n(C)c(=O)n2C)n1Cc1ccc(F)cc1 (configuration not stated),.,.,.,16.3,.

# From PubChem BioAssay
